Experimental data from PubChem BioAssay (NCI).
Where “and” joins values, the source holds several entries; their conditions need not be identical. Identical values can stand only once. The panel holds about 83,000 compounds, 20% with a hit somewhere; the sample as a whole holds those more often.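 A percent growth of 40 corresponds to 60% growth inhibition; 0 means no net growth; -100 means all cells died. Active threshold: below 10.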 Calls of active or inactive are those of the source.

Experiments:
Test in all cases: NCI-60 one-dose screen, 48 h (100 = growth as untreated, 0 = no growth, -100 = all killed)
[1] = tested on: DU-145 prostate
[2] = tested on: K-562 leukemia
[3] = tested on: MALME-3M melanoma
[4] = tested on: MDA-MB-231 breast
[5] = tested on: RXF 393 renal
[6] = tested on: SF-268 CNS
[7] = tested on: SF-295 CNS
[8] = tested on: SF-539 CNS
[9] = tested on: UACC-257 melanoma
[10] = tested on: HCT-15 colon
[11] = tested on: HT29 colon
[12] = tested on: SNB-75 CNS
[13] = tested on: SNB-19 CNS
[14] = tested on: U251 CNS
[15] = tested on: PC-3 prostate
[16] = tested on: SK-MEL-5 melanoma
[17] = tested on: UACC-62 melanoma
[18] = tested on: LOX IMVI melanoma
[19] = tested on: M14 melanoma; settings: 10 µM
[20] = tested on: SK-MEL-28 melanoma; settings: 10 µM

Measured: growth

CN(Cc1cnc2nc(N)nc(N)c2n1)c1ccc(C(=O)N[C@@H](CCC(=O)O)C(=O)O)cc1
inactive: [1]; 2.5 µM 31.8% | [1]; 10 µM 39.6% | [2]; 2.5 µM 23.8% | [2]; 10 µM 23.3% | [3]; 2.5 µM 61.6% | [3]; 10 µM 62% | [4]; 2.5 µM 71.1% | [4]; 10 µM 59.9% | [5]; 2.5 µM 18.7% | [5]; 10 µM 13% | [6]; 2.5 µM 36.8% | [6]; 10 µM 25.1% | [7]; 2.5 µM 18.4% | [7]; 10 µM 19.7% | [9]; 10 µM 12% | [10]; 2.5 µM 28.5% | [10]; 10 µM 36% | [11]; 2.5 µM 29% | [11]; 10 µM 25.9% | [12]; 2.5 µM 73.8% | [12]; 10 µM 66% | [13]; 2.5 µM 33.9% | [13]; 10 µM 29.5% | [14]; 2.5 µM 34.1% | [14]; 10 µM 38.3% | [15]; 2.5 µM 33.8% | [15]; 10 µM 37% | [16]; 2.5 µM 20% | [17]; 2.5 µM 24.5% | [17]; 10 µM 16.8% | [18]; 2.5 µM 14.3% | [18]; 10 µM 16.3%
active: [8]; 2.5 µM -3.25% | [8]; 10 µM -0.266% | [9]; 2.5 µM 9.31% | [16]; 10 µM 3.31%

CC[C@@]1(O)C(=O)OCc2c1cc1n(c2=O)Cc2cc3c(CN(C)C)c(O)ccc3nc2-1
-63.5% (active) and 11.3% (inactive): [5]; 10 µM
active: [1]; 10 µM -18% | [2]; 10 µM -22.7% | [3]; 10 µM -11% and -39.7% | [7]; 10 µM -31.3% and -15% | [8]; 10 µM -19% and -42.7% | [9]; 10 µM -57.9% and 5.98% | [19] -7.26% and -31.9% | [11]; 10 µM -15.4% and -22.9% | [12]; 10 µM 2.72% and -62.8% | [14]; 10 µM -23% and 2.06% | [15]; 10 µM -1.74% | [16]; 10 µM -85.8% and -77.4% | [17]; 10 µM -73.1% and -71.5% | [18]; 10 µM -14.1% and -34.9%
6.03% (active) and 13.3% (inactive): [6]; 10 µM
inactive: [4]; 10 µM 35.9% and 47.6% | [13]; 10 µM 16% and 10.7% | [20] 19.5%
21.2% (inactive) and -10.4% (active): [10]; 10 µM
